Source: the supplement of paper PMC3334620
In all, about 33,000 sequences were measured (“E-score (-0.5 to 0.5)”: median about -0.016, highest 2% from about 0.32 on). The full list was thinned out, with the highest values kept by preference.

Each sequence was assayed against T1, Stp1 (UniProt B3LFK1) (assay: PBM E-score (8-mer binding enrichment) (E-score (-0.5 to 0.5)); higher = stronger / more preferred TF binding). Conditions: protein concentration: 200 nM; construct: GST-full length.
T1 sequence: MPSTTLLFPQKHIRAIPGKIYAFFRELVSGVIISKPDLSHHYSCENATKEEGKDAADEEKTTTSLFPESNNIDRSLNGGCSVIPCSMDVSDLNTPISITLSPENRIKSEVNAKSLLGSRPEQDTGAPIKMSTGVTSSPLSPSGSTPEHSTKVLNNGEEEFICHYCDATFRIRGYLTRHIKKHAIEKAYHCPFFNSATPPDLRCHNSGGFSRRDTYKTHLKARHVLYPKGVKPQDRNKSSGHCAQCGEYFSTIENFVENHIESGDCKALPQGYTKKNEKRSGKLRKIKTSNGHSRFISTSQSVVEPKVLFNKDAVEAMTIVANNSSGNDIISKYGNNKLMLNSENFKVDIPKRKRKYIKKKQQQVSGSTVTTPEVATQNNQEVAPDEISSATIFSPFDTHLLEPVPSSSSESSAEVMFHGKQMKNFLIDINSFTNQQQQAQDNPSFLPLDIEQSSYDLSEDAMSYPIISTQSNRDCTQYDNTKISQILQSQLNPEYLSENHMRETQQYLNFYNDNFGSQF
Protocol: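 Universal 'all 10-mer' protein binding microarrays (Agilent AMADID 015681) probed with GST-tagged S. cerevisiae TFs (full-length or DBD) made by in vitro transcription/translation (PURExpress), about 100-200 nM. Bound TF was detected with fluorescent anti-GST. Each ungapped 8-mer (which stands for itself and its reverse complement) is scored by the PBM enrichment score (E-score), a modified Wilcoxon-Mann-Whitney statistic from -0.5 to +0.5, computed with the Universal PBM Analysis Suite. Scale: above 0.35 generally sequence-specific binding.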

Sequence | PBM E-score
CAGCCGCA | 0.215
CCGCTCTC | -0.0569
CCCCGCAG | -0.0786
CGGCCTTA | 0.293
CGCGCCTA | 0.313
ATGTGGCA | 0.27
GGGCGCTA | 0.0956
GGCCACAC | 0.0354
CTCTGGGC | -0.215
ATTGGCGC | 0.189
ATTACGGA | 0.0935
GTTATAAA | 0.0721
AGTCCTTG | -0.0837
AGGAGGCG | 0.201
CGCCGCAG | 0.436
AAGGCGTA | 0.234
CGGCACGA | 0.459
CGCCGCGC | 0.487
AGTGCGGC | 0.379
ACGCGCGC | 0.289
AATCTACC | -0.0419
CTATGCAA | -0.0966

Sequence | PBM E-score
GCACGGGC | 0.19
CGCTTACA | 0.0771
ATAAGCCG | 0.0578
AAACTCGG | -0.0615
CTCATCTC | 0.0521
CGGCCCAC | -0.051
CCGCCCCG | 0.273
ACCGCCGC | 0.389
CTATGCCC | -0.0982
GCCGTAGC | 0.444
AAATAAAC | 0.218
GCGGCCGA | 0.139
GTGCCTGA | -0.105
ACGCCTCC | -0.102
AGCGGGGG | -0.287
GCCATCGA | 0.0584
AAGAGGCT | 0.0613
CAGCGGCG | 0.34
CAATAAAG | 0.217
GTGCCCAC | -0.00488
CGATAATC | -0.128
AGCTATGA | -0.183

Sequence | PBM E-score
AAGAGCCG | 0.336
GGAATTGA | 0.0238
CTGCCGTC | 0.299
CTGCATGC | 0.12
AGGGCACA | 0.334
CTGGTGCC | 0.252
AGCCGCAT | 0.452
ACACACGG | 0.356
AGGCGCCG | 0.462
GCTGGTCC | -0.253
ATTTGGTA | 0.144
AGGCGTCG | 0.253
CGGCTCCA | 0.425
CCTGCACC | -0.271
ATCGAGTG | 0.141
GCAACGGA | 0.228
ACGAGGCC | 0.016
GTAGATGA | 0.0463
AGCCTCGC | 0.0691
GACGGCTA | 0.235
ATCATAAC | 0.161
TAATTTCA | 0.242

Sequence | PBM E-score
CAGCACGG | 0.333
ACCACTAT | -0.127
GCGGCAGA | 0.261
CCGACCAG | -0.144
GGGCATAA | 0.0801
AACAGTGT | -0.102
CTAGCCGC | 0.395
CCGCACGC | 0.323
AGGCGCAC | 0.179
GATAAGGC | 0.216
ACGCGGAG | 0.111
AATGCCTC | 0.308
ACAAGCGT | -0.135
CAGAGGTA | 0.062
AAAGGCGC | 0.402
ATTTGCCC | 0.109
TAGCCGAA | 0.00682
CGCAAGGC | 0.388
AGAGCTTG | -0.106
CGGCAACC | 0.266
AACGAGAA | 0.00842
GCGGCCAA | 0.161

Sequence | PBM E-score
AAGCGCCA | 0.0796
ACGTCAAC | 0.0286
CAACGGTA | -0.266
TCCGCAGA | -0.0849
CCCGTGCA | 0.0223
CCCTTTCC | -0.11
AGCGGAAA | 0.0606
CACCGCGA | -0.0402
AGGCATGA | -0.0157
ATGTCGCA | 0.0188
ACGCGGAT | 0.236
AGGCGGCG | 0.391
AGGAGGAT | -0.107
CCACGCCA | 0.0283
AGGCATCC | -0.0829
AGTGGGCG | 0.0679
AGTGCCAC | 0.242
ACCTCCCG | -0.269
ATTTCCGG | -0.0307
GCCGTTGA | 0.383
CGGCGTCA | 0.399
